# About 8,800 targets were measured; listed, in parts, are those with a hit and a random draw of the rest. About 0.5% of all pairs of compound and target were hits. Values without a mark were called inactive.
# Assays:
# Assay in all cases: log2 fold change, soluble protein after heating vs DMSO (PISA); higher = thermal stabilisation; K562 lysate, 10 uM; active = over 0.2 and 3.5 SD of the protein, either way, in both replicates (recomputed)
# nilotinib = compound: Cc1cn(-c2cc(NC(=O)c3ccc(C)c(Nc4nccc(-c5cccnc5)n4)c3)cc(C(F)(F)F)c2)cn1 [nilotinib]
# Procedure, shortened: (§1)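 Dounce homogenisation of K562 pellets in PBS pH 7.4 with 1 mM MgCl2 produced a crude extract, used at 1 mg/mL protein. Exposure to 10 μM compound lasted 30 min, and aliquots were then heated for 3 min across 48°C-58°C, pooled and brought to 0.5% NP-40 at 4°C. The supernatant after 21,000xg for 90 min was quantified by TMTpro 16plex LC-MS/MS with channel sums equalised. Duplicate values are given as log-two fold change in thermal stability relative to solvent controls.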
# [1] = compound: Cc1nc(Nc2n[nH]c3c2CN(C(=O)N[C@H](CN(C)C)c2ccccc2)C3(C)C)c2sccc2n1
# Procedure, shortened: as §1
# dasatinib = compound: Cc1nc(Nc2ncc(C(=O)Nc3c(C)cccc3Cl)s2)cc(N2CCN(CCO)CC2)n1 [dasatinib]
# Procedure, shortened: as §1
# [2] = compound: Cc1ncc(-c2ccnc(Nc3ccc(S(C)(=O)=O)cc3)n2)n1C(C)C
# Procedure, shortened: as §1
# [3] = compound: Cn1cc(-c2ccc3c(c2)CCN3C(=O)Cc2cccc(C(F)(F)F)c2)c2c(N)ncnc21
# Procedure, shortened: as §1
# quisinostat = compound: Cn1cc(CNCC2CCN(c3ncc(C(=O)NO)cn3)CC2)c2ccccc21 [quisinostat]
# Procedure, shortened: as §1
# tipifarnib = compound: Cn1cncc1[C@@](N)(c1ccc(Cl)cc1)c1ccc2c(c1)c(-c1cccc(Cl)c1)cc(=O)n2C [tipifarnib]
# Procedure, shortened: as §1
# [4] = compound: NC(=O)Nc1cc(-c2cccc(F)c2)sc1C(=O)N[C@H]1CCCNC1
# Procedure, shortened: as §1
# [5] = compound: NC(=O)c1cnc(N[C@@H]2CCCC[C@@H]2N)nc1Nc1cccc(-n2nccn2)c1
# Procedure, shortened: as §1
# [6] = compound: NC1(c2ccc(-c3nc4ccn5c(=O)[nH]nc5c4cc3-c3ccccc3)cc2)CCC1
# Procedure, shortened: as §1
# [7] = compound: NCC(=O)Nc1ccc(-n2nc(C(F)(F)F)cc2-c2ccc3c(ccc4ccccc43)c2)cc1
# Procedure, shortened: as §1
# vorinostat = compound: O=C(CCCCCCC(=O)Nc1ccccc1)NO [vorinostat]
# Procedure, shortened: as §1
# silmitasertib = compound: O=C(O)c1ccc2c(c1)nc(Nc1cccc(Cl)c1)c1ccncc12 [silmitasertib]
# Procedure, shortened: as §1
# [8] = compound: O=C1NC(=O)C(c2cnc3ccccn23)=C1c1cn2c3c(cc(F)cc13)CN(C(=O)N1CCCCC1)CC2
# Procedure, shortened: as §1
# entospletinib = compound: c1cn2cc(-c3ccc4cn[nH]c4c3)nc(Nc3ccc(N4CCOCC4)cc3)c2n1 [entospletinib]
# Procedure, shortened: as §1
# UniProt Q8N4N3, sequence (Q8N4N3 whole entry, looked up): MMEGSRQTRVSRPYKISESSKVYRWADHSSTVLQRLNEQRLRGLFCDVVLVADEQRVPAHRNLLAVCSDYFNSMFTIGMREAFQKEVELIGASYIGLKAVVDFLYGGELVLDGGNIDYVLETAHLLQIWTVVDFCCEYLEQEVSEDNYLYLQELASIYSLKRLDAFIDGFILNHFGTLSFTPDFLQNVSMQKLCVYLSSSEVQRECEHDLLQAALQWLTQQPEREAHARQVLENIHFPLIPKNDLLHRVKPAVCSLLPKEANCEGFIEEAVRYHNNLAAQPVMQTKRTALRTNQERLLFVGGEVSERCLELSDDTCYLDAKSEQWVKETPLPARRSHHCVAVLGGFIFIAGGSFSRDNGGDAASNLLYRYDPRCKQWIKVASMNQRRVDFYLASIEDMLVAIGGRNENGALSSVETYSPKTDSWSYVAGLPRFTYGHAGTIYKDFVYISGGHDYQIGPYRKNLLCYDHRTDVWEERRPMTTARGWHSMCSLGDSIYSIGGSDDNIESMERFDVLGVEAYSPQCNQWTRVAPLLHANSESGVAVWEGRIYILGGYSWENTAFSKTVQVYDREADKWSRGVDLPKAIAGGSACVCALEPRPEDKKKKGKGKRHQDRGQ
# UniProt O00629, sequence (O00629 whole entry, looked up): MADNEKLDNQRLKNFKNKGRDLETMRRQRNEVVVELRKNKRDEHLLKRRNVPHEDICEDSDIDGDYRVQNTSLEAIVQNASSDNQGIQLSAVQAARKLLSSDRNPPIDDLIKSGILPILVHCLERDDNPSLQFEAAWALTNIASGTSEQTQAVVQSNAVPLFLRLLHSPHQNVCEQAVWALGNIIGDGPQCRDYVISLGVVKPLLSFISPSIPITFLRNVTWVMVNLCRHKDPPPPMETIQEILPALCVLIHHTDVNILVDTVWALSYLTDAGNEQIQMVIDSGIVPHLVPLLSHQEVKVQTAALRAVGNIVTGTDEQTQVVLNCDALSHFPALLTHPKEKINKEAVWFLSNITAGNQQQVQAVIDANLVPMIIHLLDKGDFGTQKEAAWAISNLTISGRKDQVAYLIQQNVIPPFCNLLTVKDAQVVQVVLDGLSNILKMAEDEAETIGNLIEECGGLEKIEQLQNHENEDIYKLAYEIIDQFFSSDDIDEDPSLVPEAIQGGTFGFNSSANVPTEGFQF
# UniProt P49916, sequence (P49916 whole entry, looked up): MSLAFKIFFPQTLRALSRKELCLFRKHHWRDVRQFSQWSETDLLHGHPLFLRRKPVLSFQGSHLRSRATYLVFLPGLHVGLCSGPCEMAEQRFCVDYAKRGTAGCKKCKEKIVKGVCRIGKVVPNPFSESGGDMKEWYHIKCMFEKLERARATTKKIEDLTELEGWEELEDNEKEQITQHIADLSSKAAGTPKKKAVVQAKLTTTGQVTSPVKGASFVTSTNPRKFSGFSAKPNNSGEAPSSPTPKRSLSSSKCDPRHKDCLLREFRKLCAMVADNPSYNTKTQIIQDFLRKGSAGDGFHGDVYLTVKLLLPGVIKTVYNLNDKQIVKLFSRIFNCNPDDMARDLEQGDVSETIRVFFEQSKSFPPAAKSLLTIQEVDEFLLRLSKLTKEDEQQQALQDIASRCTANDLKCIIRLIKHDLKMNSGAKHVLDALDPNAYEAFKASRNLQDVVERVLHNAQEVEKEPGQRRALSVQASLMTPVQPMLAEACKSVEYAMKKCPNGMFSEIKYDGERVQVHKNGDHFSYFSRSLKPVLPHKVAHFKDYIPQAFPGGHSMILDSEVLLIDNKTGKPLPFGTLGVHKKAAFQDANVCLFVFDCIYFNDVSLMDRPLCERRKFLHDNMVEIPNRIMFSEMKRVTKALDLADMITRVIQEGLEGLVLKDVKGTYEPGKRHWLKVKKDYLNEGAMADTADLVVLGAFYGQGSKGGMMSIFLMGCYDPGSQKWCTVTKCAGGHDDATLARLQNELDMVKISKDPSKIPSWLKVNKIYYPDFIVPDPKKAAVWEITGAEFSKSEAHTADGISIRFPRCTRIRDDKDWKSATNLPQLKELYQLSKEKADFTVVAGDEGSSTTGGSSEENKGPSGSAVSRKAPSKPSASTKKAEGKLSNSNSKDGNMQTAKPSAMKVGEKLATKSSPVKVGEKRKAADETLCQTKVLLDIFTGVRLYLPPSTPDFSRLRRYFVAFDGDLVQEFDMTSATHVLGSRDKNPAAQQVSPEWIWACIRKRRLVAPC
# UniProt Q9H8H3, sequence (Q9H8H3 whole entry, looked up): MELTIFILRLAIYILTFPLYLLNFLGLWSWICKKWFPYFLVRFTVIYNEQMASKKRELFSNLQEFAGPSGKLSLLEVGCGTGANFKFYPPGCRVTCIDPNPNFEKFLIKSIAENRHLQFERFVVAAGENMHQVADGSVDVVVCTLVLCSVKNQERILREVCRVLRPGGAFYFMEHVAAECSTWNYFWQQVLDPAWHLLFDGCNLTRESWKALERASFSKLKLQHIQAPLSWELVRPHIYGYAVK
# UniProt Q8IYU8, sequence (Q8IYU8 whole entry, looked up): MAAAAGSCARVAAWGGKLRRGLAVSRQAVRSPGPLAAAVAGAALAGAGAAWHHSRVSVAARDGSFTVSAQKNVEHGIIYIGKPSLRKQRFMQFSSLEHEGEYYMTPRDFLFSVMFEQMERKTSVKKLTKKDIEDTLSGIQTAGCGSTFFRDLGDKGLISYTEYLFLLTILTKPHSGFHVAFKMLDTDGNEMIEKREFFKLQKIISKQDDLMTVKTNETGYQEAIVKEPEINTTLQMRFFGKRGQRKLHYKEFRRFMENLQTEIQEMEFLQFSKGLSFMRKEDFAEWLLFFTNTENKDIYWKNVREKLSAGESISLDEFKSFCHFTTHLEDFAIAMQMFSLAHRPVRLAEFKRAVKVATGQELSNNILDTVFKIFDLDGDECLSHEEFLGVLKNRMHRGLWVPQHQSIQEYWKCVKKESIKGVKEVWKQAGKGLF
# UniProt Q15334, sequence (Q15334 whole entry, looked up): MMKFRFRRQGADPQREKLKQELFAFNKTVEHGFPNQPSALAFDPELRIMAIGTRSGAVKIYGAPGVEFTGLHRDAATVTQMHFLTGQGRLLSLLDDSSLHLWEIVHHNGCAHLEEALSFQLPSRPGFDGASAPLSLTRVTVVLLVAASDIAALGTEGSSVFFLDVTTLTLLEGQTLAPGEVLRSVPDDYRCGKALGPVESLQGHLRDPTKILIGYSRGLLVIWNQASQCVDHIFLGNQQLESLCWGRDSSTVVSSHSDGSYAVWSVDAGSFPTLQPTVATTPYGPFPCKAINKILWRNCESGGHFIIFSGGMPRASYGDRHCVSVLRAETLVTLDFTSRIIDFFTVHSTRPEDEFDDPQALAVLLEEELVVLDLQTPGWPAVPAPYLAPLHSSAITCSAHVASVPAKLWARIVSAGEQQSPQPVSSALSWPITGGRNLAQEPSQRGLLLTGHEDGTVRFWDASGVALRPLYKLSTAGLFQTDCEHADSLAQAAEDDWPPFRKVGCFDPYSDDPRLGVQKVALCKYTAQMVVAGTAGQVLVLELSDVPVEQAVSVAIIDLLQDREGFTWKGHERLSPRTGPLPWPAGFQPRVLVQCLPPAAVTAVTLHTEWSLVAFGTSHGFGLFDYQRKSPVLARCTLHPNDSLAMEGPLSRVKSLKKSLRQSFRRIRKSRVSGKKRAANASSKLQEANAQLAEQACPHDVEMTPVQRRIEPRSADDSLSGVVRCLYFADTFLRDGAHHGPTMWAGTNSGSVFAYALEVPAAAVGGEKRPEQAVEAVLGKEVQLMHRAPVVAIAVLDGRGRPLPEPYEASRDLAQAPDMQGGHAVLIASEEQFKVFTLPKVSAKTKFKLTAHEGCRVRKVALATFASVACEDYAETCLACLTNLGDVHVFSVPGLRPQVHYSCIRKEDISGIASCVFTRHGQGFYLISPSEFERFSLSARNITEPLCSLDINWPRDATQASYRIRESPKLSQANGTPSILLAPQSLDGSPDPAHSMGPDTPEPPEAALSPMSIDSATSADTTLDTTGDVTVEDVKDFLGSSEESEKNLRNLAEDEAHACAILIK
# UniProt Q09328, sequence (Q09328 whole entry, looked up): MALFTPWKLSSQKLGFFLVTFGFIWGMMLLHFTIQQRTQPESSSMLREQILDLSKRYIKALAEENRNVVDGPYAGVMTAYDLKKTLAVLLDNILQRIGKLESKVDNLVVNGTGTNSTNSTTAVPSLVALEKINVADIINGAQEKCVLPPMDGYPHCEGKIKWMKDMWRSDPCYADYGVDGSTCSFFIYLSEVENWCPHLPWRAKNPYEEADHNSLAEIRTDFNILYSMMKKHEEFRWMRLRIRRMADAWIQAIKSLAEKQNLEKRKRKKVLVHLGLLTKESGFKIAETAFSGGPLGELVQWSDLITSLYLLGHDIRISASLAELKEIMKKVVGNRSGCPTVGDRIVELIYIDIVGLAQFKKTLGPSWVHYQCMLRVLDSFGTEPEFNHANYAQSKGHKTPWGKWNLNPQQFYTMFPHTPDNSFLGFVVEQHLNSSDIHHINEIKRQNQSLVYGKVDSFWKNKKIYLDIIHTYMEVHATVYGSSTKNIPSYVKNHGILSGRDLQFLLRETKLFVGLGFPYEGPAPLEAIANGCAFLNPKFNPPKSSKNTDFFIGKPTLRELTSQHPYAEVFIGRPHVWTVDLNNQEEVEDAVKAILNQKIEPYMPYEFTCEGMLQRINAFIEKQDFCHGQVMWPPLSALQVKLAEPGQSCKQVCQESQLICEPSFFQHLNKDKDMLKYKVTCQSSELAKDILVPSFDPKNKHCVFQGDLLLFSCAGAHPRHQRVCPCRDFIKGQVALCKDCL
# UniProt Q9UBB5, sequence (Q9UBB5 whole entry, looked up): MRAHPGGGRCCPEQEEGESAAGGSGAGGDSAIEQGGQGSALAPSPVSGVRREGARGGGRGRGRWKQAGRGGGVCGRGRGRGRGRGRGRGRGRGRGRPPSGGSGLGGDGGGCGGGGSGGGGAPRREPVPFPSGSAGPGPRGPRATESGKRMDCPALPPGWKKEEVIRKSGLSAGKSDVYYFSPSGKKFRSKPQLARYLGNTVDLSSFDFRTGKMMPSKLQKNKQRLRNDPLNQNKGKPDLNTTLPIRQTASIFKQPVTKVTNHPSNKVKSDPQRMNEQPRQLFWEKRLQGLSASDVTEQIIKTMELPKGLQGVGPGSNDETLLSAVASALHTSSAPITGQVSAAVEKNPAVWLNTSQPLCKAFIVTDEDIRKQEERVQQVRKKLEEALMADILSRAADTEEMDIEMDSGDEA
Target,log2 fold change (nilotinib),log2 fold change [1],log2 fold change (dasatinib),log2 fold change [2],log2 fold change [3],log2 fold change (quisinostat),log2 fold change (tipifarnib),log2 fold change [4],log2 fold change [5],log2 fold change [6],log2 fold change [7],log2 fold change (vorinostat),log2 fold change (silmitasertib),log2 fold change [8],log2 fold change (entospletinib)
MACO1 (UniProt Q8N5G2),-0.003,0.017,-0.092,0.066,0.004,0.042,0.042,0.033,-0.02,0.054,0.081,0.028,-0.003,-0.003,0.005
LLGL1 (UniProt Q15334),0,0.149,-0.011,0.052,0.016,-0.046,-0.077,0.159,0.053,0.075,0.078,-0.524 (active),0.077,-0.046,0.042
KIF4B (UniProt Q2VIQ3),-0.016,0.034,-0.013,0.049,0.096,-0.08,-0.009,0.037,0.045,-0.078,-0.035,-0.506 (active),0.027,-0.02,0
LIG3 (UniProt P49916),0.012,0.002,-0.011,-0.019,0.046,-0.024,-0.004,0.059,0.008,0.011,-0.061,-0.411 (active),0.018,-0.012,-0.004
MBD2 (UniProt Q9UBB5),0.012,0.007,-0.039,0,0.069,-0.014,-0.011,-0.009,-0.003,0.024,0.018,-0.244 (active),0.017,-0.022,0.022
MARK2 (UniProt E9PC69),0.019,0.034,-0.03,0.012,-0.047,0.031,-0.019,-0.065,0.002,-0.183,0.026,-0.167,0.486 (active),0.006,0.153
MAP3K4 (UniProt Q9Y6R4),0.003,0.206,0.485 (active),0.095,0.132,-0.078,-0.015,0.203,0.045,-0.021,-0.025,-0.524 (active),0.229,-0.025,-0.045
KPNA4 (UniProt O00629),-0.013,0.006,0.063,0.018,0.003,-0.088,-0.033,-0.012,0,-0.058,0.006,0.047,0.024,0.02,0.021
MGAT5 (UniProt Q09328),0.035,0.01,-0.005,0.012,0.002,0.051,-0.02,-0.019,0.022,-0.003,0.054,0.139,-0.014,0.013,0.063
MBOAT2 (UniProt Q6ZWT7),-0.006,-0.095,-0.178,0.024,-0.027,-0.042,0.12,0.011,0.03,-0.012,-0.017,0.13,0.024,0.005,-0.092
KNOP1 (UniProt Q1ED39),-0.09,0.055,-0.028,-0.095,-0.001,-0.169,-0.01,0.007,0.048,-0.062,0.019,0.063,0.005,0.03,-0.035
MICU2 (UniProt Q8IYU8),-0.052,0.02,-0.026,0.048,-0.015,-0.03,-0.043,0.07,0.105,-0.009,0.012,-0.179,0.031,-0.009,-0.089
KLHL36 (UniProt Q8N4N3),0.012,-0.104,-0.021,0.027,0.049,0.043,0.067,0.007,-0.023,-0.014,0.059,-0.161,0.082,-0.037,-0.006
KPNA2 (UniProt P52292),-0.051,-0.002,-0.041,0.018,0.039,-0.01,-0.023,0.026,0.039,-0.05,-0.014,-0.376 (active),0.018,0.009,0.019
LRWD1 (UniProt Q9UFC0),0.026,-0.05,-0.055,0.017,0.02,-0.132,0.007,0.053,0.017,-0.033,-0.022,-0.322 (active),-0.008,-0.011,0.006
LARS2 (UniProt Q15031),-0.002,0.048,-0.075,-0.008,0.065,0.028,-0.085,0.089,0.044,-0.036,-0.062,-0.229,0.054,-0.083,0.036
METTL7A (UniProt Q9H8H3),0.168,0.014,0.198,-0.01,0.096,-0.112,0.03,-0.026,-0.055,-0.068,0.037,0.017,-0.053,0.274,-0.001
MAP4K4 isoform 3 (UniProt O95819),-0.108,0.03,-0.103,0.002,0.006,-0.103,0.038,0.27 (active),0.02,-0.032,0.041,-0.145,0.045,–,0.178
MRPL27 (UniProt Q9P0M9),-0.112,0.027,0.089,-0.039,0.091,-0.012,0.015,-0.006,0.072,-0.064,–,0.087,0.106,-0.008,-0.027
MAP4K5 (UniProt Q9Y4K4),-0.035,0,0.528 (active),-0.007,0.105,-0.245,0.082,0.468 (active),-0.029,0.11,-0.072,-0.218,-0.008,-0.07,0

# — the supplement of paper PMC10849652
